Experimental data taken from PubChem BioAssay AID1159580 (chemical genetic matrix, 2015).
Several values for one entry are separate records, joined by “and”; a condition that tells them apart may be missing. Identical values can stand only once. In all, about 5,500 compounds went through this assay and about 2,000 (36%) were called active. About 18% were inconclusive and are not listed. No stated cut-off is given here; in the data, active means normalized growth mostly below about 0.91 (no sharp cut-off); inconclusive means no clear call, values can overlap the other calls; inactive means mostly above about 0.92. The list shows a part of the results.

Assay: chemical genetic growth profiling, strain panel (AID 1159580);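 further: tested at 20 µM; growth read once vehicle control cultures reached saturation at 30 °C; 1 = growth at the plate median or of vehicle wells; lower values mean less growth of the strain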
Conditions: S. cerevisiae deletion strains, growth OD

Measured: normalized growth

Cc1onc(-c2c(Cl)cccc2Cl)c1C(=O)N[C@@H]1C(=O)N2[C@@H]1SC(C)(C)[C@@H]2C(=O)O
inactive: locus YAL013W, strain DEP1, hits give low values 1.02 | locus YAL021C, strain ccr4, hits give low values 0.969 | locus YAL026C, strain drs2, hits give low values 1.02 | locus YAL030W, strain snc1, hits give low values 0.994 | locus YBL061C, strain skt5, hits give low values 0.991 | locus YBR009C, strain hhf1, hits give low values 1 | locus YBR021W, strain FUR4, hits give low values 1.03 | locus YBR023C, strain chs3, hits give low values 0.986 | locus YBR171W, strain sec66, hits give low values 0.993 | locus YBR229C, strain ROT2, hits give low values 1.01 | locus YBR231C, strain swc5, hits give low values 0.963 | locus YBR279W, strain paf1, hits give low values 0.993 | locus YCL011C, strain gbp2, hits give low values 1.01 | locus YCL016C, strain dcc1, hits give low values 1.03 | locus YCL029C, strain bik1, hits give low values 0.996 | locus YCL069W, strain vba3, hits give low values 0.995 | locus YCR088W, strain abp1, hits give low values 0.975 | locus YDL005C, strain med2, hits give low values 0.995 | locus YDL035C, strain GPR1, hits give low values 1.04 | locus YDL040C, strain nat1, hits give low values 0.988 | locus YDL074C, strain BRE1, hits give low values 1.01 | locus YDL101C, strain DUN1, hits give low values 1.01 | locus YDL134C, strain PPH21, hits give low values 1.05 | locus YDL185W, strain tfp1, hits give low values 0.991 | locus YDL192W, strain arf1, hits give low values 0.993 | locus YDR001C, strain nth1, hits give low values 0.97 | locus YDR069C, strain doa4, hits give low values 0.991 | locus YDR101C, strain arx1, hits give low values 0.994 | locus YDR137W, strain rgp1, hits give low values 0.991 | locus YDR150W, strain NUM1, hits give low values 1.02 | locus YDR159W, strain sac3, hits give low values 0.975 | locus YDR162C, strain NBP2, hits give low values 1.02 | locus YDR195W, strain ref2 0.889 | locus YDR297W, strain sur2, hits give low values 0.973 | locus YDR318W, strain mcm21, hits give low values 0.995 | locus YDR334W, strain swr1, hits give low values 0.948 | locus YDR335W, strain msn5, hits give low values 0.967 | locus YDR388W, hits give low values 1 | locus YDR392W, strain spt3, hits give low values 1.12 | locus YDR502C, strain sam2, hits give low values 0.996 | locus YEL003W, strain gim4, hits give low values 0.973 | locus YEL037C, strain rad23, hits give low values 0.995 | locus YEL061C, strain CIN8 (second series), hits give low values 0.971 | locus YEL061C, strain CIN8, hits give low values 1.01 | locus YER015W, strain faa2, hits give low values 0.991 | locus YER016W, strain bim1, hits give low values 0.997 | locus YER110C, hits give low values 0.992 | locus YER111C, strain swi4, hits give low values 0.998 | locus YER155C, strain BEM2 (second series), hits give low values 0.973 | locus YER155C, strain BEM2, hits give low values 1.01 | locus YER167W, strain BCK2, hits give low values 1.02 | locus YFR010W, strain ubp6, hits give low values 0.97 | locus YGL078C, strain dbp3, hits give low values 1 | locus YGL086W, strain mad1, hits give low values 1.01 | locus YGL167C, strain pmr1, hits give low values 0.976 | locus YGL173C, strain kem1, hits give low values 0.961 | locus YGL227W, strain vid30, hits give low values 0.981 | locus YGL240W, strain doc1, hits give low values 0.951 | locus YGL248W, strain PDE1, hits give low values 1.01 | locus YGL253W, strain hxk2, hits give low values 1.02 | locus YGR078C, strain PAC10, hits give low values 1.01 | locus YGR135W, strain pre9, hits give low values 0.976 | locus YGR229C, strain SMI1, hits give low values 1.02 | locus YGR252W, strain gcn5, hits give low values 0.946 | locus YHR013C, strain ard1, hits give low values 1.02 | locus YHR027C, strain rpn1, hits give low values 0.997 | locus YHR030C, strain SLT2, hits give low values 1.01 and 1.06 | locus YHR079C, strain IRE1 (second series), hits give low values 0.989 | locus YHR079C, strain IRE1, hits give low values 1.02 | locus YHR094C, strain hxt1, hits give low values 0.994 | locus YHR129C, strain ARP1, hits give low values 1.02 | locus YHR142W, strain chs7, hits give low values 1.02 | locus YHR200W, strain rpn10, hits give low values 0.991 | locus YIL066C, strain RNR3, hits give low values 1.02 | locus YIL073C, strain SPO22, hits give low values 0.988 | locus YIL125W, strain kgd1, hits give low values 0.998 | locus YIR030C, strain dcg1, hits give low values 1.01 | locus YJL092W, strain hpr5, hits give low values 0.99 | locus YJL095W, strain BCK1 (second series), hits give low values 0.983 | locus YJL095W, strain BCK1, hits give low values 1 and 1.04 | locus YJL115W, strain asf1, hits give low values 0.979 | locus YJL129C, strain trk1, hits give low values 0.972 | locus YJL134W, strain LCB3, hits give low values 1.01 | locus YJL154C, strain vps35, hits give low values 0.978 | locus YJL164C, strain tpk1, hits give low values 1.02 | locus YJL166W, strain qcr8, hits give low values 0.957 | locus YJL168C, strain set2, hits give low values 0.988 | locus YJL187C, strain SWE1 (second series), hits give low values 1.01 | locus YJL187C, strain SWE1, hits give low values 0.987 | locus YJR043C, strain POL32, hits give low values 1.04
